Screening results (PubChem)
M1 ag parental = counter-screen for M1 agonists: effect in parental CHO-K1 cells | AID 602248, 2012 | activation, % at 3 µM | 0.48% of 360,000 active | Fluo-8 calcium fluorescence; scaled to maximal ATP response, vehicle zero; in the data active = activation above about 15%;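 also: untransfected CHO-K1 host cells lacking M1 receptor as counterscreen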
M1 PAM parental = nonselective calcium activators in parental CHO-K1 cells, primary screen, counter-screen for M1 PAM project, cell-based, Fluo-8 calcium fluorescence, full deck, 1536-well; activation, % at 3 µM; ATP EC20; 0% at ATP EC20, 100% at ATP max; 0.02% of 360,000 active;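 active = activation above the run cutoff, the mean activation of all test compounds plus 3 SD, cut at about 40% in these data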;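 also: peak over basal fluorescence ratio in a 140 s read after ATP addition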
M1 antag = human M1 muscarinic receptor antagonists, primary screen, CHO-K1 cells, Fluo-8 calcium fluorescence, 1536-well. Muscarinic acetylcholine receptor M1 (Homo sapiens), P11229. CHO-K1 hM1, ACh EC80 antagonist. inhibition, % at 3 µM. 1.3% of 360,000 active. AID 588852, 2011;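 active = percent inhibition above its own plate's cutoff, namely the mean of that plate's compound wells plus 3 SD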;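 also: peak over basal fluorescence ratio during 140 s after agonist addition; 0% = ACh EC80 plus DMSO and 100% = DMSO alone without agonist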
Target sequence (P11229 whole entry, looked up): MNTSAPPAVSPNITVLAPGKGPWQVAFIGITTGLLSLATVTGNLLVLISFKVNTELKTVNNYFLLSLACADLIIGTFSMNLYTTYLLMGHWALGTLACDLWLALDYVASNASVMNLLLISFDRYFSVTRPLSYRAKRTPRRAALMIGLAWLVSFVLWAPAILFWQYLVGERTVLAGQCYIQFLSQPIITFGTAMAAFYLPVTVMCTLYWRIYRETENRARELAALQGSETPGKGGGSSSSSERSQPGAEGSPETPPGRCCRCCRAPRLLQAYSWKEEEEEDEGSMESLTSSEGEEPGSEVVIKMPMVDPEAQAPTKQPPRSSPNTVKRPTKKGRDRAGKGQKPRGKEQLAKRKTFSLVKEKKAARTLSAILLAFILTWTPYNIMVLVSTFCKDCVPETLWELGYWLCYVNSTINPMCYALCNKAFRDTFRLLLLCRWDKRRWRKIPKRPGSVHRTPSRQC
M1 ag = human M1 muscarinic receptor agonists, primary screen, Fluo-8 calcium fluorescence, CHO-K1 cells, HTS; Muscarinic acetylcholine receptor M1 (Homo sapiens), P11229; CHO-K1 hM1, agonist mode; 0% DMSO, 100% acetylcholine EC100; activation, % at 3 µM; 0.33% of 360,000 active;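 active = activation above the run's mean compound activation plus 3 SD, cut at about 16% in these data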;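 also: peak over basal fluorescence ratio within a 140 s kinetic read after compound addition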
M1 PAM = human M1 muscarinic receptor positive allosteric modulators, primary screen, CHO-K1 cells, Fluo-8 calcium fluorescence, 1536-well; AID 588819, 2011; 0.088% of 360,000 active; CHO-K1 hM1, ACh EC20; 0% = ACh EC20, 100% = maximal ACh; activation, % at 3 µM; in the data active = activation above about 19%, passing the limit was not always enough
CHO-K1 Ca antag = nonselective inhibitor or artifact in parental CHO-K1 cells | ATP-induced calcium, Fluo-8 fluorescence | inhibition, % at 3 µM | 0.6% of 360,000 active | AID 602250;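 active = inhibition above a per-plate cutoff, the plate's mean sample inhibition plus 3 SD, cut at about 24% in these data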;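 also: 0% = DMSO plus EC80 ATP and 100% = DMSO alone without ATP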
Active calls of the source: *. Hits are enriched below; roughly 2.3% of the tested compounds scored in any of these assays.

SMILES | M1 ag parental | M1 PAM parental | M1 antag | M1 ag | M1 PAM | CHO-K1 Ca antag
O=S(CC(O)(c1ccccc1)c1ccccc1)CC(O)(c1ccccc1)c1ccccc1 | 0 | 4 | 2 | -2 | 5 | 2
COc1ccccc1CNC(=O)C1COc2ccccc2O1 (stereo not given) | 0 | 14 | -8 | -3 | 4 | -2
O=C(CSc1nc2ccccc2s1)N1c2ccccc2Sc2ccc(C(F)(F)F)cc21 | 1 | 6 | 1 | -3 | 0 | -6
COc1ccc(CC(=O)N(CCC2=CCCCC2)c2c(N)n(Cc3ccccc3)c(=O)[nH]c2=O)cc1OC | 1 | 25 | -4 | -2 | 3 | 3
COc1ccc(NC(=O)CN(C)C(=O)c2ccc(-c3ccccc3Cl)o2)cc1 | 1 | 17 | -9 | -4 | 6 | -11
COc1cccc(OC)c1OCCCCN1CCC(Cc2ccccc2)CC1 | 8 | 18 | 47* | -6 | -24 | -11
CCCCC1(Cc2ccc([N+](=O)[O-])cc2)C(=O)N(c2ccccc2)N(c2ccccc2)C1=O | 3 | 6 | 36* | -2 | -9 | 18
CCOC(=O)C1=CC[C@@H](c2cc3cc(OC)ccc3n2C)N(S(=O)(=O)c2ccc(C)cc2)[C@H]1C(=O)OCC | 2 | -9 | -7 | -3 | 8 | -5
N#Cc1ccc(C(=O)Nc2nnc(-c3cccs3)o2)cc1 | 0 | 9 | -9 | -1 | 10 | -5
CC[N+]1(C)CCC(=C2c3ccccc3CC(=O)c3sccc32)CC1 (stereo not given) | 0 | 13 | 98* | -6 | -26 | 5
CCN(c1ccccc1)S(=O)(=O)c1ccc(C(=O)NC2CCN(Cc3ccccc3)CC2)cc1 | 14 | -25 | 66* | 7 | -30 | 20
CCN(CC)CCCNC(=O)CC1Oc2ccc(C)cc2NC1=O (stereo not given) | 0 | 2 | 8 | -14 | -14 | -2
CC(C)C[C@H]1CNC(=S)N1CC1CCN(CCC23CC4CC(CC(C4)C2)C3)CC1 | 1 | 24 | 88* | -10 | -31 | -18
CC(C)(C)NC(=O)CN(C(=O)C(=O)Nc1ccc2c(c1)OCCO2)C(C)(C)C | 1 | 15 | -19 | -3 | 11 | -2
O=C(CCN1N=C(c2ccccc2)CCC1=O)NCC1CCCO1 (stereo not given) | 0 | -11 | -6 | -1 | 4 | 1
CN(Cc1ccco1)C(=O)CSc1nn2c(=O)c(C(C)(C)C)nnc2s1 | 0 | 7 | -10 | -5 | 8 | -13
CCOC(=O)c1ccccc1Cc1nc2ccccc2c(=O)[nH]1 | 0 | 11 | 98* | -8 | -26 | -2
CC(=O)c1c(C)[nH]c(C(=O)CN2CCN(S(=O)(=O)c3ccccc3[N+](=O)[O-])CC2)c1C | 19* | 9 | 3 | 1 | -13 | -15
CC(C)c1ccc(/C=C/C(=O)NC(=S)Nc2ccc(CN3CCOCC3)cc2)cc1 | 2 | -8 | 48* | -12 | -30 | 4
COC(=O)C1=C(C(=O)OC)C2C=CC1C1C(OC(C)=O)C(OC(C)=O)C21 (stereo not given) | 0 | -5 | -10 | 0 | -1 | 5
CC1(C)CC(=O)C=C(c2n[nH]nc2C2=CCCCC2)C1 | 2 | 12 | 12 | 0 | -6 | -6
CCOC(=O)C1=CCN(S(=O)(=O)c2ccc(F)cc2)C1c1cccc(C)c1 (stereo not given) | 0 | 11 | 1 | -11 | -4 | -2
Cc1ccccc1CC(=O)N1CCN(S(=O)(=O)c2ccc(Cl)s2)CC1 | 1 | 9 | -8 | -4 | 4 | -9
O=c1c2c3c(sc2nc2n1CCCCC2)CCCCC3 | 0 | -5 | 14 | -9 | -16 | 10
O=C(Nc1ccccc1)c1cc(C2CCCN(C(=O)c3cccs3)C2)on1 (stereo not given) | 0 | -9 | -8 | -8 | 1 | 24*
SMILES | M1 ag parental | M1 PAM parental | M1 antag | M1 ag | M1 PAM | CHO-K1 Ca antag
CC1CN(C(=O)c2ccc(NS(=O)(=O)c3ccc(F)cc3)cc2)CC(C)O1 (stereo not given) | 1 | 4 | -14 | -1 | 13 | -4
Cc1ccc2c(c1)NC(=O)C(CC(=O)Nc1ccc(CN3CCC(C)CC3)cc1)O2 (stereo not given) | 0 | 22 | 101* | -13 | -35 | -7
Cc1cc(Br)ccc1OCCCCN1CCCCC1 | 5 | 14 | 42* | -9 | -26 | -5
Cc1cc(NC(=O)CN2C(=O)NC(C)(c3ccc(OC(F)F)cc3)C2=O)no1 (stereo not given) | 9 | 27 | 7 | 17* | 7 | -14
CC[C@H](C)[C@H]1CNC(=S)N1CC1CCN(CCCC2CCCC2)CC1 | 0 | 6 | 38* | -12 | -26 | -11
CNC(=S)N1N=C(c2ccc(OC)cc2)CC1c1ccccc1Cl (stereo not given) | 1 | -7 | 34* | -8 | -22 | -6
CC1=C(C)/C(=N\OS(=O)(=O)c2ccc(C)cc2)C=CC1=O | 7 | -10 | 31* | 2 | -10 | 34*
COC(=O)c1ccc(OC(=O)CCN2c3ccccc3Sc3ccccc32)cc1 | 1 | 15 | 7 | -4 | -6 | 1
O=C(NC1CCCCC1)N1CCN(c2ccc([N+](=O)[O-])cc2)CC1 | 12 | -8 | 27* | 0 | -15 | 13
CC(=O)c1sc(NC(=O)C2(F)C(F)(F)C(F)(F)C(F)(F)C(F)(F)C2(F)F)nc1C | 13 | 2 | 11 | 3 | -6 | 26*
COc1ccccc1/C=C/C=N/n1c(-c2ccc(Cl)cc2)n[nH]c1=S | -1 | -16 | -27 | 0 | 12 | 53*
OC(CN1CCCCC1)CN(c1ccccc1)c1ccccc1 (stereo not given) | 0 | -5 | 51* | -10 | -25 | 11
Cc1cc(O)ccc1NC(=O)CCN1C(=O)c2ccc([N+](=O)[O-])cc2C1=O | 1 | 12 | 2 | -3 | 28* | -5
CCOC(=O)C1CCCN(C(=O)Nc2c(-c3ccccc3)noc2C)C1 (stereo not given) | 0 | -18 | 2 | 31* | -6 | 7
Cc1cc(=O)oc2cc(NC(=O)c3ccccc3OC(F)F)ccc12 | 2 | -23 | -2 | -4 | 5 | -11
CCc1nc2ccc(C(=O)Nc3ccc(C(=O)N(C)C)cc3)cn2c1N(C)CCCc1ccccc1 | 1 | 5 | 39* | -9 | -24 | 0
COc1cccc(NC(=O)C2(C)CCN2Cc2ccc3ccccc3c2)c1 (stereo not given) | 1 | 27 | -8 | -6 | 1 | -22
COc1cc(C[C@@H]2C(=O)OC[C@H]2Cc2ccc(OC)c(OC)c2)ccc1O | 12 | 5 | 50* | 3 | -24 | 4
C[C@H](NC(=O)c1nc[nH]c1C(=O)NCC(=O)OCc1ccccc1)c1ccccc1 | 6 | 18 | 31* | -2 | -19 | -7
